The supplement of paper PMC12636033
± gives the standard deviation of the averaged measurements. Whole data set: some 33,000 sequences, median “E-score (rank enrichment, -0.5 to 0.5)” near -0.0075, cut for the highest 2% near 0.23. Shown is part of a subset that was picked to be rich in the highest values.

tested on: WT Max(13-93) synthetic (M65Nle); assay: PBM 8-mer E-score (E-score (rank enrichment, -0.5 to 0.5)); higher = stronger preferential binding
Protocol: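 Protein binding microarray (universal PBM chip covering all 10-mers in fixed probe flanks) with chemically synthesized human Max(13-93) bHLH-LZ analogs (not full-length Max) bearing noncanonical residues (hArg, Tha, Aib, Nle at 65) and aromatic Cys staples. Read-out per 8-mer (and its reverse complement): E-score (rank-based enrichment, -0.5 to 0.5) and Z-score of median probe intensity.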

| Sequence | PBM 8-mer E-score |
| --- | --- |
| ACTAAGAC | -0.0588 ± 0.021 |
| CGTAGCGC | -0.0505 ± 0.038 |
| ACGTGGTG | 0.392 ± 0.024 |
| CCATGGTA | 0.0299 ± 0.078 |
| CAAACATA | 0.143 ± 0.12 |
| GCCAATCA | 0.0501 ± 0.062 |
| AACGAAGA | 0.0931 ± 0.055 |
| AACACATA | 0.263 ± 0.084 |
| CTTTCCTA | 0.0286 ± 0.077 |
| ATGGCTAG | 0.0642 ± 0.13 |
| CGAACTTC | -0.102 ± 0.023 |
| ATATTAAT | 0.274 ± 0.059 |
| GGACGTGA | -0.0819 ± 0.01 |
| ATATAGTA | 0.228 ± 0.029 |
| GTACGCAA | -0.00199 ± 0.077 |
| CCATGCGA | 0.087 ± 0.11 |
| ACCATTCC | 0.00607 ± 0.099 |
| ACCCAATG | -0.141 ± 0.067 |
| CTGACACA | -0.0349 ± 0.034 |
| GTGAGGGA | -0.116 ± 0.061 |
| ACAATGAG | 0.137 ± 0.029 |
| CACATCCG | -0.176 ± 0.045 |

| Sequence | PBM 8-mer E-score |
| --- | --- |
| CGAGAACC | -0.00648 ± 0.079 |
| ATGCCCGC | 0.00379 ± 0.056 |
| CTCATGTA | 0.138 ± 0.03 |
| ACACGACC | 0.0326 ± 0.019 |
| CTTGCCCC | -0.0869 ± 0.1 |
| ACCCCCCG | -0.2 ± 0.1 |
| ACTGATCG | -0.106 ± 0.045 |
| CAGTGCGA | -0.0198 ± 0.16 |
| AGGACGAT | 0.0538 ± 0.14 |
| AATTAATT | 0.262 ± 0.088 |
| CCGCCCCG | 0.236 ± 0.075 |
| ATTATATG | 0.176 ± 0.035 |
| TTACACAA | 0.00996 ± 0.084 |
| AAAACAAC | -0.0511 ± 0.034 |
| ATACGTGA | -0.00216 ± 0.0077 |
| CATCATGA | 0.0797 ± 0.1 |
| CCAATGTA | -0.0337 ± 0.034 |
| AATCCTGG | -0.171 ± 0.16 |
| AAATATGT | 0.124 ± 0.078 |
| CCCGCGCC | -0.134 ± 0.14 |
| TAAGACAA | 0.26 ± 0.04 |
| AGAATAAT | 0.177 ± 0.0073 |

| Sequence | PBM 8-mer E-score |
| --- | --- |
| ACCCCGCG | -0.0797 ± 0.15 |
| AGATGTGG | 0.0747 ± 0.083 |
| ACACGCAT | 0.159 ± 0.043 |
| TGTTTTAA | 0.115 ± 0.0028 |
| AAAAGGGG | 0.0924 ± 0.053 |
| AGTGCCTG | -0.101 ± 0.011 |
| CCGTGTCC | -0.00903 ± 0.072 |
| GCACATGC | 0.251 ± 0.032 |
| ATGTAATG | 0.16 ± 0.079 |
| AGTGCAGA | 0.0828 ± 0.16 |
| ACATGGTG | 0.233 ± 0.045 |
| ATATTACG | 0.241 ± 0.0048 |
| ATGCTTTA | 0.277 ± 0.0049 |
| CTCCTGTC | -0.0511 ± 0.018 |
| TATGTGCA | 0.16 ± 0.02 |
| AGCACGTA | -0.0146 ± 0.12 |
| CATTAGTA | 0.0683 ± 0.015 |
| GACACCGC | -0.206 ± 0.08 |
| ACGTGCCA | 0.294 ± 0.025 |
| ACGACATG | 0.0526 ± 0.047 |
| TCACGTCA | -0.00158 ± 0.0094 |
| ATGTTTAG | 0.278 ± 0.063 |

| Sequence | PBM 8-mer E-score |
| --- | --- |
| AAGGAGGA | -0.0623 ± 0.0073 |
| GTCAGCTA | -0.148 ± 0.085 |
| GACCATGC | 0.27 ± 0.043 |
| GGGTGTTA | -0.0337 ± 0.14 |
| ACGAGTCG | -0.0792 ± 0.021 |
| GAATGTGA | 0.0246 ± 0.0085 |
| GCAAAGGA | 0.00898 ± 0.011 |
| CACGCTCG | 0.266 ± 0.035 |
| ATAATCAT | 0.285 ± 0.0003 |
| CAGCGGGA | -0.165 ± 0.016 |
| AGGTGGCG | 0.13 ± 0.021 |
| AGCCGCTC | -0.0773 ± 0.005 |
| GCGTCTCA | -0.13 ± 0.025 |
| AACAACAA | 0.222 ± 0.06 |
| CGTGGCCA | 0.131 ± 0.084 |
| ATTAAGTG | 0.106 ± 0.19 |
| AAAAGTAT | 0.237 ± 0.021 |
| AATTTATA | 0.301 ± 0.057 |
| CAGTATTC | 0.0983 ± 0.017 |
| GTGGCTCA | -0.0168 ± 0.037 |
| GCTTAGGA | -0.105 ± 0.036 |
| ACTACAAG | -0.03 ± 0.032 |
